This is a sample that favours compounds with a hit; in the whole collection about 19% have one here.
IL-1B inflam inh – blocks inflammasome-driven IL-1 beta release; THP-1 LPS/ATP IL-1B secretion, AlphaLISA, 16 h; hits give low values; activity change, % at 57.5 µM; 4.7% of 360,000 active; in the data active = activity change below about -50%; inconclusive = mostly about -30% to -49%; note: % is set by controls: 0 for no effect and ±100 for the full control effect
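THP-1 cells pretreated 1 hr with compounds (up to 57.5 uM final), then stimulated with LPS (250 ng/mL final) plus ATP (1.25 mM final); secreted IL-1B measured by AlphaLISA after 16 hr, decreased signal indicating inhibition.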
S-ASM inh – human S-ASM enzyme inhibition | P17405 | placental ASM, HMU-PC fluorogenic substrate, 60 min | Potency, µM (highest dose often 57.5 µM), for inactives: top-dose activity change, negative = inhibition, usual class: inhibitors | 0.006% of 340,000 active | AID 504937; note: potency is the fitted concentration of half-maximal effect
Target sequence (P17405 47-631 limits assumed): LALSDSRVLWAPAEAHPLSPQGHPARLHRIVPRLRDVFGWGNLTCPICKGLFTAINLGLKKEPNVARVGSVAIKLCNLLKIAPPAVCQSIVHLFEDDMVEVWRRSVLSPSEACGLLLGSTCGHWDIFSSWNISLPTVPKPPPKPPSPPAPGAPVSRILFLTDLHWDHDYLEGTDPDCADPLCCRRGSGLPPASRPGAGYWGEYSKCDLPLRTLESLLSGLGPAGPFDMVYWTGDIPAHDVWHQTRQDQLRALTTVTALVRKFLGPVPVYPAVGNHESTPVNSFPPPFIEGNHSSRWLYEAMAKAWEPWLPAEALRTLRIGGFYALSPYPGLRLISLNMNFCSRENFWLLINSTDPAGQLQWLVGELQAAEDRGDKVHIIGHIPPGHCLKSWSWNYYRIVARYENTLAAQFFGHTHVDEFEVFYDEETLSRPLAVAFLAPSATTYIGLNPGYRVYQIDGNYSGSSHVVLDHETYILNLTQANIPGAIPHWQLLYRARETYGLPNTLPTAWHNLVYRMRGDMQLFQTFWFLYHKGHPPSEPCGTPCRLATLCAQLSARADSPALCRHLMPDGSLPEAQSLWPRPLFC
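Steps: dispense placental human ASM, pin compound, wait 10 min at room temperature, add HMU-PC0 substrate at 9 uM final, incubate 60 min at 37 °C, add stop solution raising pH to 10, read fluorescence.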
DT40 TDP1 CPT – DT40-hTDP1 cell growth loss with CPT | chicken DT40 Tdp1-/-;hTDP1 cells + 20 nM CPT, ATP luminescence, 48 h | Potency, µM (series often up to 46.2 µM), for the others: at the top dose activity change, negative = growth inhibition, most hits filed as inhibitors | 12% of 420,000 active | AID 686979; note: potency is the fitted concentration of half-maximal effect; % is set by controls: 0 for no effect and ±100 for the full control effect; nearly all actives have a fitted effect of over 55% in size
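Chicken DT40 Tdp1-/- cells complemented with human TDP1, 400 cells/well, exposed to compounds plus 20 nM camptothecin for at least 48 h at 37 C; viability read as ATP content by CellTiter-Glo luminescence.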
DT40 TDP1 no CPT – qHTS for Inhibitors of human tyrosyl-DNA phosphodiesterase 1 (TDP1): qHTS in cells in absence of CPT; DT40 Tdp1-/- hTDP1 cells, no CPT, ATP luminescence, 48 h; Potency, µM (top dose mostly 46.2 µM), for the others: at the top dose activity change, negative = growth inhibition, most hits filed as inhibitors; AID 686978, 2013; 15% of 420,000 active; note: potency is the fitted concentration of half-maximal effect; % is set by controls: 0 for no effect and ±100 for the full control effect; nearly all actives have a fitted effect of over 55% in size
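Luminescent ATP content (CellTiter-Glo) served as the growth readout. Knockout chicken DT40 cells expressing human TDP1 were exposed to compounds without camptothecin for a minimum 48 hr at 37 °C.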
TGFb SMAD3 inh – TGF-b pathway inhibition. HepG2 CAGA-GFP TGF-b/SMAD3 reporter, GFP fluorescence, 18 h; TGF-beta stimulated, 500 pg/mL final. Potency, µM (top dose mostly 46.1 µM), inactives show at the highest dose activity, negative = inhibition, actives largely listed as inhibitors. 1.2% of 410,000 active; note: potency is the fitted concentration of half-maximal effect; % is set by controls: 0 for no effect and ±100 for the full control effect; nearly all actives have a fitted effect of over 65% in size
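GFP signal (ex488/em500-530) from TGF-beta-stimulated HEPG2 CAGA-GFP cells, 500 pg/mL final, 18 h at 37 degrees C in DMEM plus 1% FBS, normalized to unstimulated and DMSO-stimulated controls.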
HepG2 tox – HepG2 cytotoxicity, counter-screen for TGF-b inhibitors; HepG2 CAGA-GFP viability, ATP luminescence, 18 h; Potency, µM (doses to about 46.1 µM), inactives show at the highest dose activity change, negative = cytotoxicity, usual class: cytotoxic; 0.76% of 410,000 active; AID 588856; note: potency is the fitted concentration of half-maximal effect
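CellTiter-Glo luminescence gave cytotoxicity after 18 hours at 37 degrees C. The cells were HepG2 CAGA-GFP in 1% FBS DMEM, stimulated with 500 pg/mL TGF-beta after compound addition. %Activity was normalised to no-cell wells (complete cell-killing) and DMSO (no toxicity), and curves were fitted and classified.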
* hit, by the source's call; u = inconclusive; x = no result shown. Unless noted, calls come from the whole dose curve; as a rule, active = well fitted curve in the direction sought with a large enough effect; inconclusive = small, poorly fitted or top-dose-only effect, or another doubt; inactive = no such curve, though single readings can be large; an effect the other way counts as inactive or inconclusive.

SMILES	IL-1B inflam inh	S-ASM inh	DT40 TDP1 CPT	DT40 TDP1 no CPT	TGFb SMAD3 inh	HepG2 tox
Cc1ccc2oc(=O)n(CCCOc3ccc(Cl)cc3)c2c1	x	x	u	u	u	-21.0%
CCC/C=C/c1ccc(CN2C(C)C(=O)N(Cc3cn(CCC4OCCO4)nn3)CCS2(=O)=O)cc1 (configuration not stated)	9.7	x	u	14.6µM*	5.9%	-1.9%
O=C(Nc1ccc(S(=O)(=O)N2CCOCC2)cc1)c1ccc(=O)[nH]c1	14.3	-2.1%	0.2%	3.9%	7.0%	-0.7%
Cn1cc(-c2cc3n(n2)CCC(=O)N3CCCC(=O)Nc2ccc(F)cc2F)c2ccccc21	x	x	u	u	u	-25.5%
O=C1c2ccccc2C(c2nnnn2-c2ccc3c(c2)OCCO3)N1Cc1ccc(F)cc1 (configuration not stated)	42.0	x	u	u	x	x
O=C(Nc1ccc(N2CCOCC2)c(Cl)c1)c1c(F)c(F)c(F)c(F)c1F	-12.0	-3.9%	23.1µM*	16.4µM*	-3.8%	-0.3%
COCC(=O)N/N=C/c1ccc(Sc2nc3ccccc3s2)o1	1.2	-3.6%	-18.9%	u	13.2%	-8.1%
COC(=O)c1cccc(NC(=S)NCc2ccco2)c1	-1.4	-3.1%	16.4µM*	14.6µM*	3.2%	3.8%
CNc1sc(C(=O)c2ccc(F)cc2)c(N)c1-c1nc2ccccc2s1	9.5	-2.9%	5.17µM*	7.31µM*	-21.4%	-0.3%
CC(C)c1ccc(NC(=O)CCS(=O)(=O)c2ccc(Br)s2)cc1	x	x	18.4µM*	16.4µM*	u	-42.2%
O=C(Nc1ccccc1N1CCN(C(=O)c2ccc(Cl)cc2)CC1)c1cc2ccccc2o1	-6.9	-8.4%	25.9µM*	u	0.0%	31.3%
CS(=O)(=O)c1nc(S(=O)(=O)c2ccc(Cl)cc2)c(NCCCn2ccnc2)s1	-56.2*	-5.2%	5.3%	20.0%	-0.4%	1.3%
Cc1cc(N2CCCC2=O)ccc1S(=O)(=O)Nc1c(C)nn(C)c1C	33.8	-3.2%	u	9.2µM*	0.8%	-1.4%
O=C(CSC1=Nc2ccccc2N=C(c2ccc(F)cc2)C1)Nc1ccc(Cl)cc1	x	x	20.6µM*	25.9µM*	3.7%	9.9%
N#C/C(=C\c1cc2c(cc1Br)OCO2)c1ccc(C(=O)O)cc1	35.8	9.3%	-8.5%	13.4%	15.6%	-4.1%
CCCOC(=O)c1ccc(NC(=O)CCOc2ccccc2)cc1	-25.1	-2.5%	-28.7%	u	-9.4%	-12.2%
Cc1[nH]c(=O)[nH]c(=O)c1/C=N/NC(=O)[C@@H](N)CC(C)C	-5.1	7.6%	-2.5%	-6.2%	3.9%	0.1%
CSCCC(NC(=O)c1ccccc1Cl)C(=O)N1CCCC(C)C1 (configuration not stated)	-3.6	9.4%	-15.2%	-24.6%	1.7%	-2.2%
COc1ccc(S(=O)(=O)N2CCCC(C(=O)NCc3ccccn3)C2)cc1Cl (configuration not stated)	13.2	4.1%	u	-14.7%	-14.6%	6.2%
CN(C)c1ccc(C(CNC(=O)c2ccccc2Cl)N2CCc3ccccc32)cc1 (configuration not stated)	x	x	u	u	-8.6%	10.5%
CCOC(=O)[C@]12Cc3c(cc(OC)c(OC)c3OC)[C@H]1N(Cc1ccccc1)C(=O)c1cc(OC)ccc12	x	x	u	13µM*	x	x
Cc1ccc(NC(=O)Cn2cc(S(=O)(=O)Cc3cccc(Cl)c3)c3ccccc32)cc1C	x	x	u	u	u	-55.6%
